OTUD3 inh – inhibitors of human OTUD3 deubiquitinase. inhibition, % at 25 µM. purified OTUD3, Ub-rhodamine fluorescence, 2 h. AID 1645858, 2021. 47,000 compounds, 0.7% hits
USP7 inh – inhibitors of human USP7 deubiquitinase; Ubiquitin carboxyl-terminal hydrolase 7 (Homo sapiens), Q93009; purified USP7, Ub-rhodamine cleavage fluorescence; inhibition, % at 20 µM; 47,000 compounds, 0.3% hits; AID 1645854, 2021
UCHL1 inh – inhibitors of human UCHL1 deubiquitinase. Ubiquitin carboxyl-terminal hydrolase isozyme L1 (Homo sapiens), P09936. purified UCHL1, Ub-rhodamine cleavage fluorescence. inhibition, % at 20 µM. 47,000 compounds, 0.2% hits
USP10 block – inhibitors of human USP10 deubiquitinase; Ubiquitin carboxyl-terminal hydrolase 10 (Homo sapiens), Q14694; purified USP10, Ub-rhodamine fluorescence, 60 min; inhibition, % at 20 µM; 47,000 compounds, 1.1% hits; AID 1645856, 2021
Numbers stand for hits; – = inactive. Most compounds without a hit are left out; they make up all but 1.5% or so of the library. Rule as the data show it: active = inhibition above about 30%; inactive = the rest.

SMILES	OTUD3 inh	USP7 inh	UCHL1 inh	USP10 block
Cc1ncc2c(n1)C1(CCN(Cc3cccc(OC(C)C)c3)CC1)OCC2	–	–	–	–
O=C1CC(c2cc3c(cc2Br)OCO3)c2cc3c(cc2N1)OCCO3 (stereo not given)	–	–	–	40
O=c1c2cc(Br)ccc2[nH]c(=S)n1Cc1cccnc1	–	–	–	32
CC(C)Cc1cc(-c2nnc3sc(-c4ccco4)nn23)n[nH]1	41	–	–	–
NC(=O)c1ccccc1NCc1cc(=O)n2cc(Cl)ccc2n1	–	–	–	–
COc1ccc(CN2CCCC23CCCN(C(=O)CCc2cccnc2)C3)cc1F (stereo not given)	44	–	–	–
Cc1cccc(S(=O)(=O)Nc2ccc(N3CCN(C)CC3)c(C(=O)O)c2)c1	–	–	–	–
Cn1c(SCCOc2ccccc2Cl)nnc1-c1ccc2c(c1)OCCO2	–	–	–	–
O=C(COC(=O)CCc1nc2ccccc2[nH]c1=O)Nc1ccc([N+](=O)[O-])cc1	–	–	–	–
CCOC(=O)N1CCC(NC(=O)c2cc(C(=O)Nc3ccc(S(=O)(=O)N4CCCCC4)cc3)ccc2CO)CC1	39	–	–	32
COc1ccccc1OCCSc1nnc(-c2ccc3c(c2)OCCCO3)n1C	–	78	–	–
CCOc1ccc(-c2nnc(-c3cnc4onc(C5CCCC5)c4c3)o2)cc1	–	–	–	32
Cc1ccc(S(=O)(=O)Nc2cccc(Cl)c2)cc1NC(=O)CCC(=O)c1ccc(Cl)cc1	–	–	–	34
COc1ccc(CCNC(=O)Cn2c(=O)c3sccc3n(Cc3cc(=O)n4ccccc4n3)c2=O)cc1OC	–	–	–	–
Cn1c(=O)n(Cc2cccnc2)c(=O)c2cnc(-c3ccncc3)nc21	–	–	–	–
CC1Cn2c(cnc2C(F)(F)F)C(=O)N1CC(=O)Nc1ccc(F)cc1 (stereo not given)	–	–	–	–
O=C(Nc1nccs1)C1c2ccccc2C(=O)N(Cc2ccccc2)C12CCCC2 (stereo not given)	–	–	69	–
COCCN1C(=O)c2ccccc2C(C(=O)Nc2ccccn2)C12CCCCC2 (stereo not given)	–	–	–	–
Cc1cccc(N2C(=O)N(c3ccccc3)C3CS(=O)(=O)CC32)c1 (stereo not given)	–	–	–	–
N#Cc1ccc(NC(=O)Nc2cccn(Cc3ccc(F)cc3)c2=O)cc1	–	–	–	37
O=C(NCCc1nc2ccccc2n1Cc1ccccc1F)c1ccc(Cl)cc1	–	–	–	30
CN1c2ncccc2C(=O)NC1c1cccc(N)c1 (stereo not given)	–	–	–	–
O=c1c2ccccc2nc(N2CCN(Cc3ccc4c(c3)OCO4)CC2)n1-c1ccccc1	–	–	–	–
O=C1c2cccc(O)c2C(=O)c2c(O)cccc21	–	–	–	–
CC(NC(=O)c1ccccc1)c1nc2ccccc2n1CC(=O)Nc1ccc2c(c1)OCO2 (stereo not given)	–	–	–	56
SMILES	OTUD3 inh	USP7 inh	UCHL1 inh	USP10 block
CC1CC(=O)c2c(cc3c(-c4c(O)cc(O)c5c(O)c6c(cc45)OC(C)CC6=O)c(O)cc(O)c3c2O)O1 (stereo not given)	78	74	83	83
O=C(NCC1CC1)C1CCCN(c2ccc(-c3ccccc3)nn2)C1 (stereo not given)	30	–	–	–
CCOc1ccccc1NC(=O)c1cc(-c2ccncc2)n[nH]1	–	–	–	–
Cc1cccc(N2C(=O)/C(=C\c3cc(C#N)n(C)c3C)c3ccccc3C2=O)c1	–	–	–	35
Cc1ccc(S(=O)(=O)Nc2cccc(Cl)c2)cc1NC(=O)CCc1ccccc1	–	–	–	–
Cc1ccnc(NS(=O)(=O)c2ccc(NC(=O)c3ccc(S(=O)(=O)N(C)Cc4ccccc4)cc3)cc2)n1	–	–	–	42
O=C(NC1CC1)c1ccc2c(=O)nc3c(-c4cccc(F)c4)n[nH]n3c2c1	–	–	–	–
O=C1CC(c2ccccc2)Cc2[nH]c(=O)c(C(=O)NCc3ccccc3)cc21 (stereo not given)	–	–	–	–
O=S(=O)(c1cccc(F)c1)N1CCN(c2nnnn2-c2ccccc2)CC1	41	–	–	–
Cc1ccnc(NS(=O)(=O)c2ccc(NC(=O)c3ccc(S(=O)(=O)N(C)c4ccccc4)cc3)cc2)n1	–	–	–	–
N#Cc1cccc(NC(=O)c2ccc3c(=O)n4c(nc3c2)CCCCC4)c1	–	–	–	–

Assay outcomes (PubChem)
